# Test results: PubChem BioAssay AID1209 (Sanford-Burnham Center for Chemical Genomics, 2008)
# Among all 190,000 compounds or so, about 810 (0.43%) were called active. What follows is part of a selection rich in actives, with near analogues and random picks from the rest. A number with no mark means an inactive call. No stated cut-off is given here; in the data, active means inhibition above about 50%; inactive means the rest.
# Target: Mannose-6-phosphate isomerase (Homo sapiens) (UniProt P34949)
# Sequence (P34949 whole entry, looked up): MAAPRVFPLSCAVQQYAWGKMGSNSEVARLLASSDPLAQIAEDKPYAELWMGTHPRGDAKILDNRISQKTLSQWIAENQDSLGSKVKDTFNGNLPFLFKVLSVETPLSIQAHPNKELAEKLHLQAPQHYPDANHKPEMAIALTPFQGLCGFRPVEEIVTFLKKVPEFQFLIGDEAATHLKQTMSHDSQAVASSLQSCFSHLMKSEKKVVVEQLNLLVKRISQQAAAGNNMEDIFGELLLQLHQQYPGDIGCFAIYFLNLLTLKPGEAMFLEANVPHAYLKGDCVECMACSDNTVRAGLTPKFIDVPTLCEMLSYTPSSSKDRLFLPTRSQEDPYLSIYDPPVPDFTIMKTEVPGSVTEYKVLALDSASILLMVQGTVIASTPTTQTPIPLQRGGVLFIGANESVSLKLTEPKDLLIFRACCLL
# Test: inhibitors of human PMI, primary screen, biochemical, fluorescence intensity, coupled assay (AID 1209);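 further: plate controls were DMSO vehicle for no effect and wells lacking substrate for full effect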
# Conditions: purified PMI enzyme, at 20 µM, active compounds read high
row,SMILES,inhibition
1,Cc1ccc(NCc2ccccc2O)c(C)c1,2.8%
2,c1cc2c3c(cccc3c1)C(N1CCCCCC1)=N2,15.8%
3,O=C(CSc1nc2cc(Cl)ccc2s1)Nc1cccc(S(=O)(=O)N2CCOCC2)c1,15.2%
4,COc1ccc(NS(=O)(=O)c2cccc3nonc23)c(OC)c1,-1.3%
5,Cc1cc(N/N=C\c2ccccc2)nc(-c2ccccc2O)n1,17.7%
6,CCN1CCN(CCCNC(=O)C(=O)c2c(C)[nH]c3ccccc23)CC1,-6.7%
7,CCCCOc1ccc(/C=C/C(=O)NC2=Nc3ccccc3NC(C)=C2C(=O)OCC)cc1OC,65.6% (active)
8,Cc1cc(C(=O)N/N=C/c2cc(N=Nc3ccccc3)ccc2O)n[nH]1,4.9%
9,COc1ccc(/C=N/N(Cc2ccccc2)c2ccccc2)cc1O,16.7%
10,CCOC(=O)CC(NC(=O)Cc1ccccc1)c1ccccc1Cl (centres undefined),13.1%
11,Cc1ccc2nc(SCC(=O)NC(=O)NCc3ccco3)[nH]c2c1,6.4%
12,CC(C)(C)c1ccc(C(=O)CSc2nc3ccccc3c(=O)[nH]2)cc1,-6.3%
13,O=C(O)c1cc(NCc2c(F)cccc2Cl)ccc1N1CCOCC1,4.6%
14,Cc1ccc(C2NC(=O)NC3=C2CCc2ccccc23)cc1 (centres undefined),10.5%
15,CN1/C(=C/c2cc[n+](C)c3ccccc23)C=Cc2ccccc21,70.7% (active)
16,COC(=O)c1ccc(CN(C)S(=O)(=O)c2ccc(C)cc2)o1,-1.6%
17,COc1ccc(OC)c(-c2c3cc(O)c(=O)cc-3oc3cc(O)c(O)cc23)c1,61.1% (active)
18,COCCOC(=O)C1=C(C)NC2(O)c3ccccc3C(=O)C12O (centres undefined),70.5% (active)
19,COc1ccccc1NC(=S)N(CCc1nc2cc(C)c(C)cc2[nH]1)Cc1cccnc1,-2%
20,O=C(COC(=O)/C=C/c1ccc([N+](=O)[O-])cc1)NC(c1ccccc1)c1ccccc1,13%
21,Cc1cc(/C=N\NC(=O)COc2cccc3cccnc23)c(C)n1-c1ccccc1,1.7%
22,COc1ccc(/C=C(\C#N)C(=O)OCC(=O)NC(=O)NCCC(C)C)cc1,-4.9%
23,COc1ccc(-n2c(COc3ccc(C)cc3)nnc2SCc2ccc(C#N)cc2)cc1,10.6%
24,CC1OC(OCC2OC(Oc3c(-c4ccc(O)cc4)oc4cc(O)cc(O)c4c3=O)C(O)C(O)C2O)C(O)C(O)C1O (centres undefined),4.8%
